Dicer processing: inhibitors of Dicer pre-microRNA processing, primary screen, biochemical, cat-ELCCA, chemiluminescence | Endoribonuclease Dicer (Homo sapiens), Q9UPY3 | z-score at 25 µM | 47,000 compounds, 6% hits | cat-ELCCA pre-miR-21 Dicer processing; active compounds read high; in the data active means z-score above about 3, passing the limit was not always enough;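 further: higher signal means more uncleaved substrate so more Dicer inhibition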
Large screens that a line does not name were inactive. Shown is part of a subset that was picked to be rich in hits.

Nc1n[nH]c(=O)c2cc(-c3ccc(Cl)cc3)[nH]c(=O)c12	none
Cc1nc(=O)c(-c2ccccc2)c(C)n1CCc1c[nH]c2ccccc12	none
CCCCN1C(=O)C2(/C(=C(/O)c3ccc(OC)cc3)C(=O)C(=O)N2CCOC)c2ccccc21 (centres undefined)	Dicer processing 3.67
N#C/C(=C\c1ccc(C#Cc2ccccc2)s1)C(=O)c1ccccc1	none
CC1Cc2ccccc2N1NC(=O)c1ccc(Cl)c(S(N)(=O)=O)c1 (centres undefined)	none
COc1ccccc1-c1coc2cc(OC(C)C(=O)OCc3ccccc3)ccc2c1=O (centres undefined)	none
Nc1cc(NC(=O)c2ccccc2O)ccc1Cl	Dicer processing 5.6
Cc1c(-c2nc(-c3ccc(OS(=O)(=O)N(C)C)cc3)no2)oc2ccccc12	none
CCOC(=O)c1cnc2cc(Cl)c(F)cc2c1N1CC(C)OC(C)C1 (centres undefined)	Dicer processing 11
Cc1nc(N2CCN(Cc3ccc4c(c3)OCO4)CC2)[nH]c(=O)c1CCC(C)C	Dicer processing 3.74
CN(C)C=NC(=O)c1ccc(S(=O)(=O)N2CCOCC2)cc1	none
Cc1ccc(S(=O)(=O)Nc2nnc(SCC(=O)Nc3ccc4c(c3)OCO4)s2)cc1	none
CCOc1ccc(S(=O)(=O)n2cnc(C)c2)cc1C	none
COc1ccc(-c2nc3n(n2)C(=O)CC(c2cccs2)S3)cc1 (centres undefined)	Dicer processing 5.59
COc1ccc(O)c(C2=NN3C(C2)c2cc(Br)ccc2OC3c2ccsc2)c1 (centres undefined)	none
O=C(NC1CCCCC1)c1cnn2c1NC(c1ccc(Br)cc1)CC2C(F)(F)F (centres undefined)	Dicer processing 5.6
CC1CCc2c(sc3nnn(CC(=O)NC4CCCCC4)c(=O)c23)C1 (centres undefined)	none
COc1ccc(C2Nc3ccccc3NC3=C2C(=O)CC(c2cccs2)C3)cc1Br (centres undefined)	none
Cc1c(-c2ccccc2)oc2ccccc2c1=O	none
COc1cc2nc(NC(C)=O)sc(=O)c2cc1OC	Dicer processing 3.6
O=C(c1cc2n(n1)C(C(F)(F)F)CC(c1ccc(Br)cc1)N2)N1CCCCC1 (centres undefined)	none
CN1CCc2c(sc3c2C(=O)NC(c2ccc(OCc4ccccc4)cc2)N3)C1 (centres undefined)	none
CC(=O)Oc1ccc(Cl)cc1C(=O)O	none
O=C(Nc1ccc(F)cc1)Nc1nc2ccccc2s1	none
CCOC(=O)c1sc(S(C)=O)c2c1CC(c1ccccc1)CC2=O (centres undefined)	none
CCc1ccc(C(=O)CSc2ncn[nH]2)cc1	none
O=C(Nc1ccccc1)Nc1nc(-c2ccc(F)c(F)c2)cs1	none
N#Cc1c(NC(=O)COc2ccccc2)sc2c1CCCC2	none
Cn1c(SCC(=O)N(c2ccccc2)C2CCCCC2)nnc1-c1ccc2ccccc2c1	none
O=C(Nc1ccc(OC(F)(F)F)cc1)NC1CCN(c2nccc(C(F)(F)F)n2)CC1	none
Nc1nc2ccc(Cc3nc4ccccc4o3)cc2s1	none
Cn1nc2n(c1=O)-c1ccccc1SC2	none
O=C(O)CCC(=O)NCCN1CCNC1=O	none
COc1cc(/C=N/N=C/c2ccccc2O)cc(OC)c1OC	Dicer processing 7.4
CCN(CC)c1ccc(NC(=O)c2ccc(Cl)cc2)c(N(CC)CC)n1	none
O=C(NCc1ccccc1)C1Sc2nnc(-c3ccccc3)n2NC1c1ccc(Cl)cc1 (centres undefined)	none
Cc1nn(-c2ccc(Cl)cc2)c2nc(-c3ccco3)cc(C(F)(F)F)c12	Dicer processing 4.7
CSc1nc2c(cc1C#N)C(=O)CC(C)(C)C2	none
Cc1oc2ccc(NS(=O)(=O)c3ccc(F)cc3)cc2c1C(=O)O	none
Cc1ccc(S(=O)(=O)NCCC2=CCCCC2)cc1	none
Cc1ccn2cc(-c3cccc(S(=O)(=O)N4CC(C)OC(C)C4)c3)nc2c1 (centres undefined)	none
CCN1C(=O)C2(/C(=C(/O)c3ccc(C)c(F)c3)C(=O)C(=O)N2CCOC)c2ccccc21 (centres undefined)	Dicer processing 8.7
O=c1oc2c(-c3ccc(Cl)cc3)cc(O)cc2s1	Dicer processing 12
COCCCNC(=S)NNC(=S)Nc1ccc(OC)cc1	none
CCOc1cccc(=O)c2c(C)n(CC(=O)c3ccccc3)c(C)c12	none
CC(C)(C)c1cc(NC(=O)C2COc3ccccc3O2)n[nH]1 (centres undefined)	none
CC(C)CC(NC(=O)c1ccco1)C(=O)O (centres undefined)	Dicer processing 5.2
O=c1n(Cc2ccc(F)cc2)nc2n1-c1ccccc1OC2	none
Cc1ccc(/C=N/NC(=O)Cn2nc3n(c2=O)-c2ccccc2SC3)o1	none
CC(C)(CC(=O)NC1CCN(Cc2ccccc2)CC1)Sc1ccc(Cl)cc1	none
O=S(=O)(Nc1nc(SCc2ccc(Cl)cc2)n[nH]1)c1ccc(-c2ccccn2)s1	Dicer processing 3.4
Cn1c(=O)c(Nc2ccccc2)c2c3c(cccc31)C(=O)c1ccccc1-2	Dicer processing 3.3
COc1ccc(C2CC(=O)C3=C(C2)Nc2ncnn2C3c2ccccc2)cc1 (centres undefined)	none
CCCCSC1=C(C#N)C(=O)NC(c2ccc(OC)cc2)S1 (centres undefined)	none
O=C(CN1C2=NCCCN2c2ccccc21)c1ccc(Br)cc1	Dicer processing 4.03
COc1cccc(C2Nc3ccccc3-c3cc(C)nn32)c1OC (centres undefined)	none
Cc1c(CNC(=O)c2cnn3c2NC(c2ccc(Br)cc2)CC3C(F)(F)F)cnn1C (centres undefined)	none
N/C(=N\OC(=O)c1ccc(Cl)cc1)C1CSCCS1 (centres undefined)	none
C=CCn1c(SCC(=O)OCC)nc2c(c1=O)C1(CCCC1)Cc1ccccc1-2	none
CCc1nc(/C=C2\C(=O)Nc3ccccc32)c(C)[nH]1	none
Nc1ncnc(Nc2ccc(F)cc2Br)n1	none
O=C(CCCOc1ccccc1)NC1CCSC1=O (centres undefined)	none
Cn1c(Cc2ccccc2)nc2c(c1=O)C1(CCCCC1)Cc1ccccc1-2	none
c1cncc(-c2nc3ccccc3s2)c1	Dicer processing 5.61
COc1ccc(Nc2nc(-c3ccncc3)cs2)cc1	none
COc1cc(O)ccc1C1Nc2c(C)cccc2-c2cc(C)nn21 (centres undefined)	Dicer processing 3.8
O=c1[nH]c(=O)n(-c2ccccc2)c2c1CN(Cc1ccco1)CN2	none
CNC(=O)c1c(NC(=O)c2ccco2)sc2c1CCC(C(C)(C)C)C2 (centres undefined)	none
O=C(O)c1cnn2c1[nH]c(=O)c1ccccc12	none
Cc1ccc(-c2oc3ccccc3c(=O)c2O)cc1	Dicer processing 3.2
C[C@@](Cc1ccc(O)c(O)c1)(NN)C(=O)O	none
O=C(c1cc2n(n1)C(C(F)(F)F)CC(c1ccc(Cl)cc1)N2)N1CCCC1 (centres undefined)	none
COc1ccc2c(c1)CC/C(=C\c1ccc(F)cc1)C2=O	none
CC(=O)C1=NN(c2ccc(Cl)cc2)/C(=C2\C(=O)N(c3ccccc3)N=C2c2ccccc2)S1	none
CCOC(=O)c1[nH]cnc1C(=O)O	none
O=C(CCc1ccccc1)NC1CCSC1=O (centres undefined)	none
COC(=O)c1cc(NS(=O)(=O)c2ccc(F)cc2)cc(C(=O)OC)c1	none
CCOC(=O)N1CCC(NC(=O)CCCC(=O)O)CC1	none
Cc1cccc(C)c1NC(=O)NNC(=O)c1cc(C(C)(C)C)nn1Cc1ccccc1	none
N#Cc1c(C(F)(F)F)cc(-c2ccccc2)n(N)c1=O	none
COCCNC(=O)c1cnn2c1NC(c1ccc(Br)cc1)CC2C(F)(F)F (centres undefined)	Dicer processing 4.3
Cc1ccc(CN2C(=O)C(O)(c3c[nH]c4ccccc34)c3cc(Br)ccc32)cc1 (centres undefined)	none
O=C(CN1C2=NCCN2c2ccccc21)c1ccc(Cl)cc1	none
Oc1ccc(Cl)cc1C1=NN2C(C1)c1ccccc1OC2c1ccncc1 (centres undefined)	none
CCOC(=O)c1cnc(C(F)(F)F)nc1NNC(=O)c1ccccc1	none
c1csc(-c2nnc(N3CCOCC3)c3ccccc23)c1	none
CCOC(=O)C1CCN(c2ncnc3c2oc2ccccc23)CC1	none
Cc1ccc(-n2nnnc2SCCOc2ccc(C)c(C)c2)cc1	Dicer processing 9.75
COc1cccc2ccc(=O)n(C)c12	none
CC1CC(NC(=S)NCCO)CC(C)(C)C1 (centres undefined)	none

Screening results deposited in PubChem BioAssay by Center for Chemical Genomics, University of Michigan.
